GSIS activator: GLuc luminescence reporter in INS-1E cells, primary screen for activators of glucose-dependent secretion of insulin. INS-1E GLuc reporter insulin secretion, 2-3 h. activation, % at 16.6 µM. hit rate 0.61% among 370,000. AID 743287, 2014;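 active means lowest replicate activation of at least 40%, so every replicate reaches that level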;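 further: 0% = median of neutral control wells and 100% = median of IBMX positive control wells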
EWS-Fli block: EWS/Fli-driven NR0B1 reporter inhibitors, primary screen, A673 cells, NR0B1 luciferase, luminescence, MLPCN library; inhibition, % at 12.6 µM; viability-normalised; hit rate 0.67% among 350,000;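 active means mean inhibition of at least 50% after viability correction, with every replicate also passing that limit; inconclusive means mean reaches 50% but only one of two replicates passes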;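 further: firefly luciferase signal divided by Alamar Blue viability fluorescence both relative to DMSO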
Env fusion inh: inhibitors of HIV-1 Env-driven cell-cell fusion, primary screen, HeLa-JRFL effector, CEM21 target cells, luciferase. hit rate 1.1% among 360,000. inhibition, % at 12.3 µM. AID 651610, 2012;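 active means mean replicate inhibition score of at least 50 and every replicate individually at or above 50; inconclusive means only one of the two criteria met; inactive means mean below 50 and not all replicates reaching 50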;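 further: 0% = plate neutral controls and 100% = maraviroc near 300 nM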
miR-122 sensor: miR-122 Renilla sensor signal increase in Huh7, primary screen, miR-122 inhibitor project, cell-based, single point, plate reader; Huh7 miR-122 Renilla luciferase sensor, 48 h; neutral wells = 0, positive control = 100; hit rate 0.3% among 340,000; AID 602342, 2012; activation (reporter increase), % at 12.5 µM;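 active means mean replicate activation score at least 90 and every replicate individually at or above 90; inconclusive means only one of the two criteria met; inactive means neither criterion met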;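 further: higher luciferase means less miR-122 activity so hits act as miR-122 inhibitors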
C2C12 statin: suppressors of statin myotoxicity in C2C12 myotubes, primary screen, cell-based, single point, plate reader | C2C12 myotubes + simvastatin, ATP luminescence, 48 h; scaled: DMSO 0, geranylgeraniol control 100 | rescue of ATP level, % at 7.49 µM | hit rate 0.78% among 330,000 | AID 602340, 2012;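 active means mean ATP rescue above about 67%, or every replicate alone reaching that limit, limit read from the data, passing the limit was not always enough; inconclusive means no clear call, values can overlap the other calls; inactive means mean under the limit and some replicate under it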;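 further: myotubes were challenged with 10 µM simvastatin during compound exposure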
PAX8 inh HTS: inhibitors of PAX8-driven TPO luciferase reporter, primary screen, RMG-I cells, single concentration; SteadyGlo, 24 h; hit rate 1.2% among 360,000; inhibition, % at 12.6 µM;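 active means mean replicate inhibition at least 60% with every replicate also reaching 60%; inconclusive means only one of the two criteria is met; inactive means mean below 60% and not all replicates reaching 60%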;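 further: luciferase light reporting Pax8 driven TPO promoter activity; plate controls were median of neutral control wells for no effect and mitoxantrone controls for full effect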
Starred values were filed as active, the others as inactive; ? = inconclusive; nt = no result shown; ! = a repeat was not active; [ ] = another dose, or the depositor's remark. Hits are enriched below; roughly 3.1% of the tested compounds scored in any of these assays.

SMILES	GSIS activator	EWS-Fli block	Env fusion inh	miR-122 sensor	C2C12 statin	PAX8 inh HTS
O=C(N[C@@H]1CC[C@@H](CCNC(=O)C2CCC2)O[C@@H]1CO)c1ccccn1	5	0	-2[16.7 µM]	nt	0	3
O=C1CC(c2ccccc2)CC(O)=C1C=Nc1ccccc1 (configuration not stated)	10	13	-11	-5	nt	-5
C[C@@H]1CCCCO[C@H](CN(C)C(=O)Nc2ccc(F)cc2)[C@H](C)CN([C@@H](C)CO)C(=O)c2cc(NS(=O)(=O)c3ccc(F)cc3)ccc2O1	-22	8	-39[16.7 µM]	-2[16.7 µM]	nt	-15
C[C@H](CO)N1C[C@H](C)[C@H](CN(C)S(=O)(=O)c2ccc(F)cc2)OCc2ccccc2-c2c(n(C)c3ccccc23)C1=O	2	-1	nt	nt	-5	nt
COc1ccccc1S(=O)(=O)N[C@H]1CC[C@H](CC(=O)N2CCN(C)CC2)O[C@H]1CO	27	8	62*[16.7 µM]	-5[16.7 µM]	-8	2
CC(C)(C)c1ccc(C(=O)O/N=C(\N)c2ccccc2)cc1	-7	76*	-19	8	-4	30
COC(=O)Cc1[nH]nc2c1C1(C(=O)N(Cc3ccccc3)c3ccccc31)C(C#N)=C(N)O2 (configuration not stated)	nt	nt	-26	-11	6	nt
CC(C)[C@@H]1CC[C@@H](C)C[C@H]1OC(=O)C[n+]1cc(-c2ccc(Cl)cc2)n2c1CCCCC2	nt	31	83*	nt	nt	113*
C[C@@H]1CN([C@H](C)CO)C(=O)c2cccc(NS(C)(=O)=O)c2O[C@@H]1CN(C)S(C)(=O)=O	5	1	-3[16.7 µM]	-4[16.7 µM]	nt	nt
COC(=O)c1c(C(=O)OC)c2cc(C)ccn2c1Cl	nt	nt	nt	-1	101*	nt
C[C@H]1CN([C@@H](C)CO)C(=O)c2cc(C#Cc3cccc(F)c3)cnc2O[C@@H]1CN(C)C(=O)C1CCOCC1	-6	-5	4[16.7 µM]	-9[16.7 µM]	4	nt
C[C@H](CO)N1C[C@H](C)[C@@H](CN(C)C(=O)C2CCC2)Oc2ncc(C#CC(C)(C)O)cc2C1=O	14	-8	-10[16.7 µM]	-5[16.7 µM]	3	nt
C[C@H]1CN(C)C(=O)c2cc(N(C)C)ccc2O[C@H]1CN(C)S(C)(=O)=O	-2	nt	nt	nt	nt	nt
C[C@@H]1CN([C@H](C)CO)C(=O)c2cc(-c3cccc(C#N)c3)cnc2O[C@@H]1CN(C)C(=O)C1CC1	9	-14	-19[16.7 µM]	2[16.7 µM]	15	nt
O=C(c1ccc2ccccc2n1)N1CCN(S(=O)(=O)c2ccc(Cl)cc2)CC1	nt	9	56*	-9	6	14
Cc1cc2c(=O)n(Cc3ccco3)c(SCC(=O)c3ccc(Cl)s3)nc2s1	-23	nt	76*	0	9	nt
C[C@H](CO)N1C[C@H](C)[C@H](CN(C)C(=O)Nc2ccc3c(c2)OCO3)OCCCC[C@H](C)Oc2ccc(NS(=O)(=O)c3ccc(F)cc3)cc2C1=O	-7	-13	5[16.7 µM]	-3[16.7 µM]	81*	7
COc1cc2c(c(OC)c1OC)-c1c(cc(OC)c(OC)c1OC)C[C@](C)(O)[C@@H](C)C2	11	-4	-12	-5	-3	18
COc1ccc(-c2cc(C)no2)cc1S(=O)(=O)NCC(C)c1ccccc1 (configuration not stated)	-7	-1	56*	148*	-2	0
C=CCN=C1NN=C(c2ccc3c(c2)OCCO3)CS1	10	58*	32	154*	1	-31
CNC(=O)C[C@H]1CC[C@H]2[C@@H](COc3ccc(NC(=O)NC4CCCC4)cc3C(=O)N2C)O1	9	5	5[16.7 µM]	1[16.7 µM]	-2	2
C[C@H]1CCCCO[C@H](CN(C)Cc2ccc(C(F)(F)F)cc2)[C@@H](C)CN([C@@H](C)CO)C(=O)c2cc(NS(=O)(=O)c3ccc(F)cc3)ccc2O1	-16	14	68*[16.7 µM]	-2[16.7 µM]	nt	89*
COc1ccc(C(=O)Nc2ccc(S(=O)(=O)NCc3ccco3)cc2)cc1OC	nt	nt	-58	176*	6	2
C[C@H]1CN([C@@H](C)CO)C(=O)Cc2cc(NS(=O)(=O)c3ccc(F)cc3)ccc2O[C@H]1CN(C)Cc1ccc(C(=O)Nc2ccccc2N)cc1	5	35	-65[16.7 µM]	114*[16.7 µM]	35	11
COc1cccc(S(=O)(=O)N[C@@H]2CC[C@H](CC(=O)NCc3ccncc3)O[C@@H]2CO)c1	3	-5	56*[16.7 µM]	-11[16.7 µM]	-1	-12
SMILES	GSIS activator	EWS-Fli block	Env fusion inh	miR-122 sensor	C2C12 statin	PAX8 inh HTS
C=CCn1c(Br)nc2c1c(=O)[nH]c(=O)n2C	22	nt	-157	-2	nt	nt
COc1cccc2cc(-c3csc(CCn4nc(C)cc4C)n3)c(=O)oc12	nt	nt	nt	18	89*	nt
COCCCNC(=O)C(=O)Nc1ccc2c(c1)N(S(=O)(=O)c1cccs1)CCC2	-4	63*	-54	15	-88	44
CN(C)C(=O)C[C@@H]1C[C@@H]2c3cc(NS(=O)(=O)c4ccc(F)cc4)ccc3O[C@@H]2[C@@H](CO)O1	-4	3	70*[16.7 µM]	2[16.7 µM]	-6	-2
Cc1ccc(S(=O)(=O)N(C)C[C@H]2Oc3cc(C4=CCCC4)ccc3S(=O)(=O)N([C@H](C)CO)C[C@H]2C)cc1	5	11	60*[16.7 µM]	31[16.7 µM]	-11	41
COc1ccc2c3c([nH]c2c1)[C@@H](CO)N(Cc1ccccc1)CC31CN(C(=O)c2ccccn2)C1	-4	nt	nt	nt	nt	nt
CN1CCN(C(=O)[C@H]2[C@H](CO)[C@H]3Cn4c(ccc(-c5cncnc5)c4=O)[C@H]3N2CC2CCCC2)CC1	-1	-1	nt	3[16.7 µM]	4	nt
CC(C)(C)c1ccc(OCCC(=O)Nc2ccc(N3CCOCC3)cc2N2CCOCC2)cc1	-73	-3	69*	nt	-3	3
CN1c2ccc(Br)cc2[C@H]2[C@H](CCN2C(=O)C2CCC2)[C@H]1CO	-1	-4	nt	nt	nt	nt
CCCCCCCCCCOC(=O)Cn1c(COc2ccc(OC)cc2)[n+](C)c2ccccc21	nt	nt	nt	-24	-11	nt
COc1ccc(OCC(O)CN2C(=O)NC(C)(C)C2=O)cc1 (configuration not stated)	nt	nt	-33	4	121*	10
CCCN1[C@@H]2c3ccc(-c4cccc(F)c4)c(=O)n3C[C@H]1[C@H](CO)[C@H]2C(=O)NCC1CC1	8	2	5[16.7 µM]	nt	7	nt
CCOc1c(OC(C)=O)ccc(/C=C/c2ccc3cccc(OC(C)=O)c3n2)c1[N+](=O)[O-]	13	-22	nt	11	-69	nt
COc1ccc(CNCCC(c2ccc(OC(C)C)cc2)c2ccccc2OC)cc1OC (configuration not stated)	-44	?	46	-23	-38	39
Cc1ccc(NNC(=O)c2cc(C(C)(C)C)nn2Cc2ccccc2)cc1	-41	-3	-7	0	28	1
Cc1ccc(-c2cc3onc(-c4ccccc4)c3c(=O)n2C)cc1	6	80*	-50	-2	2	-72
